# From PubChem BioAssay (NCATS)
# Inconclusive results are not listed. A call without a number means that no potency is given here. Values without a mark were called inactive. Activity calls are given as the source filed them. Calls come from the whole dose curve; as a rule, active = well fitted curve in the direction sought with a large enough effect; inconclusive = small, poorly fitted or top-dose-only effect, or another doubt; inactive = no such curve, though single readings can be large; an effect the other way counts as inactive or inconclusive.
# What was measured:
# [1] = biological target: Calcium and integrin-binding protein 1 (Homo sapiens) (UniProt Q99828); test: Primary qHTS for Identification of Calcium Integrin Binding Protein 1 (CIB1) Competitor (AID 1508620);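 note: GST tagged CIB1 binding a fluorescein labelled alphaIIb integrin peptide tracer; top concentration of the series differs between compounds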
# Summary of the method: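 Fluorescence polarization competition: GST-tagged CIB1 (1 uM final) preincubated with compound 15 min at room temperature, then FITC-labelled alphaIIb peptide (100 nM final) added. After 15 min at room temperature, polarization read at Ex 480/Em 540.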
# [2] = Primary qHTS for inhibitors of nuclear receptor binding SET domain protein 2 (NSD2) in an isogenic RCH-ACV NSD2 p.E1099K mutant (9B) (AID 1645876); note: nearly all actives have a fitted effect of over 70% in size; note: potency is the fitted concentration of half-maximal effect
# [3] = Primary qHTS for inhibitors of nuclear receptor binding SET domain protein 2 (NSD2) in an RCH-ACV wild type WT cells (2C) (AID 1645877); note: nearly all actives have a fitted effect of over 70% in size; note: potency is the fitted concentration of half-maximal effect
# Calcium and integrin-binding protein 1 (Homo sapiens), sequence (Q99828 whole entry, looked up): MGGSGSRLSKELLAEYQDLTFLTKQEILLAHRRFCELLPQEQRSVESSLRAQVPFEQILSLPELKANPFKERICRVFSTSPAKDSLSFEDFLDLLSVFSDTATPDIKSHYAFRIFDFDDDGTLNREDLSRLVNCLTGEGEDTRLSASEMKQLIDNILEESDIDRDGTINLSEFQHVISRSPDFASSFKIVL
smiles,measurement,setting,value
CC(C)(O)C1CCC(C)(C2CCC3(C)C4CCC5C(C)(C(=O)OC6OC(CO)C(O)C(O)C6O)C(O)CC(O)C56CC46CCC23C)O1 (stereo not drawn),Potency,[1],inactive
same,Potency,[2],inactive
same,Potency,[3],inactive
COc1cc(O)c2c(c1)C1=CC(O)C(O)CC1(C)OC2=O (stereo not drawn),Potency,[1],inactive
same,Potency,[2],inactive
same,Potency,[3],inactive
CC(=O)N[C@@H](CCCCN)C(=O)N(C)[C@@H](CC(C)C)C(=O)N[C@H](C(=O)N(C)[C@@H](Cc1ccccc1)C(=O)N[C@H](Cc1ccccc1)C(N)=O)C(C)C,"activity change, negative = inhibition",[1],1.59% [at 12.4 µM]
same,outcome,[2],inactive [at 4.96 µM]
same,outcome,[3],inactive [at 4.96 µM]
C=C1C[C@]23C[C@H]1CC[C@H]2[C@@]1(C)CCC[C@@]2(C)C(=O)O[C@@H]([C@@H]3O)[C@@H]12,Potency,[1],inactive
same,Potency,[2],inactive
same,Potency,[3],inactive
C[C@@H]1O[C@@H](O[C@H]2[C@H](O)[C@@H](O)[C@H](OC[C@H]3O[C@@H](OC(=O)[C@]45CCC(C)(C)C[C@H]4C4=CCC6[C@@]7(C)CC[C@H](O[C@@H]8OC[C@H](O)[C@H](O[C@@H]9O[C@H](CO)[C@@H](O)[C@H](O)[C@H]9O)[C@H]8O)[C@@](C)(CO)C7CC[C@@]6(C)[C@]4(C)CC5)[C@H](O)[C@@H](O)[C@@H]3O)O[C@@H]2CO)[C@H](O)[C@H](O)[C@H]1O (stereo partly drawn),"activity change, negative = inhibition",[1],1.27% [at 12.4 µM]
same,"activity change, negative = viability loss",[2],0.607% [at 9.23 µM]
same,outcome,[3],inactive [at 9.23 µM]
C/C=C/C=C/[C@@H]1O[C@](O)([C@H](CC)C(=O)NC/C=C/C=C(\C)[C@@H](OC)[C@@H](C)C2OC(/C=C/C=C/C=C(\C)C(=O)c3c(O)cc[nH]c3=O)[C@H](O)[C@@H]2O)[C@H](O)[C@H](O)C1(C)C (stereo partly drawn),Potency,[1],inactive
same,Potency,[2],inactive
same,Potency,[3],inactive
CC(=O)NC1C(OC(C)(C)C2CCC3(C)C=C(C4CCC5C4(C)CC(O)C4OC(C(C)(C)O)CCC45C)CCC3O2)OC(CO)C(O)C1O (stereo not drawn),Potency,[1],inactive
same,Potency,[2],inactive
same,Potency,[3],inactive
C=C(C(=O)OC)C1C(O)CC2(C)C(=O)CCC(O)(CO)C2C1O (stereo not drawn),Potency,[1],inactive
same,Potency,[2],inactive
same,Potency,[3],inactive
COC(=O)C1=CO[C@@H](O[C@@H]2O[C@H](CO)[C@@H](O)[C@H](O)[C@H]2O)C2C1C(=O)C[C@H]2C (stereo partly drawn),Potency,[1],inactive
same,Potency,[2],inactive
same,Potency,[3],inactive
CC(=O)O[C@@H]1[C@@H](O)[C@H](O[C@H]2CC[C@]34C[C@]35CC[C@]3(C)[C@@H]([C@@]6(C)CC[C@@H](C(C)(C)O)O6)[C@@H](O)C[C@@]3(C)[C@@H]5C[C@H](O[C@@H]3O[C@H](CO)[C@@H](O)[C@H](O)[C@H]3O)[C@H]4C2(C)C)OC[C@H]1O,Potency,[1],inactive
same,Potency,[2],inactive
same,Potency,[3],inactive
O=C(O)/C=C/c1cc2c(cc1O[C@@H]1O[C@H](CO)[C@@H](O)[C@H](O)[C@H]1O)OCO2,Potency,[1],inactive
same,Potency,[2],inactive
same,Potency,[3],inactive
CC(=O)/C=C/[C@H]1[C@](C)(O)[C@@H](O)[C@H](OC(C)=O)C2C(C)(C)CCC[C@@]21C (stereo partly drawn),Potency,[1],inactive
same,Potency,[2],inactive
same,Potency,[3],inactive
C/C=C(\C)C(=O)O[C@H]1[C@@H](O[C@]2(COC(=O)CC(C)C)O[C@H](COC(=O)C(C)CC)[C@@H](OC(C)=O)[C@@H]2O)O[C@H](COC(C)=O)[C@@H](O)[C@@H]1O (stereo partly drawn),Potency,[1],inactive
same,Potency,[2],inactive
same,Potency,[3],inactive
O=C(NCc1cccc(O)c1)c1cc2cc(F)ccc2[nH]1,Potency,[1],inactive
same,Potency,[2],18.3 µM (active)
same,Potency,[3],20.5 µM (active)
CC(C)C(=O)OC[C@H]1O[C@H](O[C@H]2O[C@H](CO)[C@@H](O)[C@H](O)[C@H]2O)[C@H](O)[C@@H](O)[C@@H]1O,Potency,[1],inactive
same,Potency,[2],inactive
same,Potency,[3],inactive
Cc1ccc(C(=O)N(CCCN)C(c2nc3cc(Cl)ccc3c(=O)n2Cc2ccccc2)C(C)C)cc1 (stereo not drawn),Potency,[1],inactive
same,Potency,[2],0.0058 µM (active)
same,Potency,[3],0.0073 µM (active)
CCNC(=O)C1OC(n2cnc3c(N)nc(NCCc4ccc(CCC(=O)O)cc4)nc32)C(O)C1O (stereo not drawn),Potency,[1],inactive
same,Potency,[2],inactive
same,Potency,[3],inactive
C[C@@H]1C(=O)OC[C@H]2C(C(=O)O)=C[C@@H]3CC(C)(C)C[C@]312,Potency,[1],inactive
same,Potency,[2],inactive
same,Potency,[3],inactive
N#C[C@@H]1C[C@H](F)CN1C(=O)CNC1[C@H]2CN(C(=O)c3ccc(F)cc3)C[C@@H]12 (stereo partly drawn),Potency,[1],inactive
same,Potency,[2],inactive
same,Potency,[3],inactive
Cn1cncc1C(N)(c1ccc(Cl)cc1)c1ccc2c(c1)c(-c1cccc(Cl)c1)cc(=O)n2C (stereo not drawn),Potency,[1],inactive
same,Potency,[2],4.17 µM (active)
same,Potency,[3],0.833 µM (active)
CC(C)(O)/C=C/CC(C)(O)C1C(O)CC2(C)C3CCC4C(C)(C)C(=O)CCC4(C)C3CCC12C (stereo not drawn),Potency,[1],inactive
same,Potency,[2],inactive
same,Potency,[3],inactive
